The results in this text go back to the supplement of paper PMC7726561.

Over roughly 1,100 sequences, “thermal melting temperature (Tm) of peptide-HLA complex” has its median near 58; the lowest 2% begin near 42. This is one part of a sample in which the lowest values are shown more often than they occur.
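Further: lysates heated 10 min at 37–73 °C, complexes pulled down with pan-HLA I antibody, peptide signal by DIA-MS relative to 37 °C, Tm where half the complex is unfolded.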

In this test the target is HLA-A*02:01. The test can be described thus: thermal melting temperature (Tm) of peptide-HLA complex; higher = more thermostable pHLA complex. The settings on record: C1R-A*02:01.
With YLKDLIEEV, the thermal melting temperature turned out to be 62.8 °C.
Under IQDDMQTLYV stands 43.4 °C; under ALFPERITV, 61.6 °C.
Under FTQDSNYLL stands 49.1 °C; under FLIPIYHQV, 62.7 °C.
Under HIADVSHFI stands 55.3 °C; under TLLDPNEKYLL, 61.3 °C.
SLIRNLEQL registered a thermal melting temperature of 51.2 °C.
As for YLDIKGLLDV, the thermal melting temperature came out at 56 °C.
Under IAPPVPLKA stands 53 °C; under GLNEEIARV, 64 °C; under KLLDIPGLEV, 61.3 °C.
Under ILANDGVLLAA stands 59.6 °C; under YQIAEQFRV, 61.3 °C; under SIAPRMMSV, 48.1 °C.
The sequence RIADGLPVAV showed a thermal melting temperature of 41 °C.
Sequence ILSGVIRSV yielded a thermal melting temperature of 56.6 °C.
Under RLWNETVEL stands 63.7 °C.
Under VLADQEVRL stands 58.4 °C; under LLYDGKLSSA, 59.4 °C; under LLVDVEPKV, 55.5 °C.
Under QMISRIEYV stands 59.7 °C.
For the sequence KLTENLVAL, the thermal melting temperature came to 59 °C.
Under FLNKEITSV stands 59.6 °C.
TLLTFFHEL came in with a thermal melting temperature of 57.4 °C.
Under YLPEDFIRV stands 61.4 °C; under FVMETFVHL, 57 °C.
Under ILTEAIKAA stands 59.3 °C.
TLLTDPPTA showed a thermal melting temperature of 59.5 °C.
The sequence VMFGGKQVVV registered a thermal melting temperature of 57.5 °C.
Under KLFNEFIQL stands 57.8 °C.
Under SLYSQVHQI stands 60.2 °C.
Under NLYEEWTQV stands 59.9 °C; under VLMTQQPRPVL, 48.8 °C; under YLTAFTKNL, 60.8 °C.
GLPRFGIEMV: the thermal melting temperature turned out to be 60.1 °C.
Sequence KQTDLEITV displayed a thermal melting temperature of 57.5 °C.
The sequence RVISELQEA showed a thermal melting temperature of 40.7 °C.
Under NVIERLQEA stands 57.2 °C; under AQFEHTILL, 58.1 °C; under QLAQFVHEV, 62.3 °C.
Under ALADFAELLRA stands 62 °C; under NLLEIAPHL, 52.1 °C; under SLLDPVPEV, 62.5 °C.
Under ELMEQVPHI stands 48.9 °C.
For TLSQAIVKV, the thermal melting temperature is 54.1 °C.
Under RIIDTVAQV stands 60.6 °C.
Regarding GLVDKLQAL, the thermal melting temperature is 55.6 °C.
Sequence KVLGIVVGV showed a thermal melting temperature of 61 °C.
Under NQIEDNDDFQL stands 42 °C.
Under NLIPILKTV stands 56 °C; under SQTFVNPHV, 57.8 °C.
Under YLLTESSKL stands 55.2 °C.
With YLWPRGSPAL, the thermal melting temperature was found to be 41.3 °C.
Under FLDDVVHSL stands 58.8 °C.
Under SLHEFLVNL stands 61.5 °C.
